pAkt inh: blocks phosphorylation of Akt | Neuro2A IGF-stimulated pAkt S473 HTRF, 20 min; hits give low values | activity change, % for hits at 50 µM | 360,000 compounds, 0.32% hits; in the data active = activity change below about -80%; note: % is set by controls: 0 for no effect and ±100 for the full control effect
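Single-point screen (50 µM final compound) in Neuro2A cells stimulated 20 min with 6 nM IGF at 37 deg C. After lysis, Ser473-phosphorylated Akt read by HTRF (ex 330 nm, em 615/665 nm) as the 665/615 ratio.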
TSHR antagonist: antagonists of human thyroid stimulating hormone receptor; activity change, negative = inhibition, % at 11.5 µM; 330,000 compounds, 0.2% hits; AID 504810; P16473; TSHR-expressing cells, TSH-stimulated cAMP HTRF, 2 h; hits give low values;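 active = activity change below a set negative limit, meaning inhibition stronger than a set level, cut at about -70% in these data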; note: % is set by controls: 0 for no effect and ±100 for the full control effect
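Cell-based HTRF cAMP assay; TSHR cells + compound, TSH EC80 (4nM final), 2 h, 37 deg C. Lysis with anti-cAMP cryptate and cAMP-d2, 30 min RT, read 665/620 nm.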
CCT chaperon mod: cytosolic chaperonin activity modulation | purified chaperonin ATPase assay, HTRF ADP detection, 30 min | activity change, % (no concentration beside the values), hits read low | 360,000 compounds, 0.3% hits; in the data active = activity change below about -30%; note: % is set by controls: 0 for no effect and ±100 for the full control effect
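ATPase activity: ADP formed was measured by HTRF Transcreener (665/615 nm ratio) after 30 min at 37 deg C with 10 uM ATP. Compounds screened at one 76 uM concentration against 40 or 20 nM TRiC in Tris pH 7.4/KCl/MgCl2/DTT buffer.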
TCR activator: activates T cell receptor signaling; primary human leukocytes, anti-CD3, IL-2 HTRF, 48 h; Potency, µM (titrated, usually from 9.22 µM), for the others: at the highest dose activation of IL-2 secretion, usual class: activators; 330,000 tested, under 10 active; AID 504894; active = well fitted activation curve with a large enough effect; note: % of control where 0% means no effect
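TCR engagement came from a-CD3 beads alone, with compounds added to primary human leukocytes for 48 hr. Secreted IL-2 bridged europium cryptate- and d2-labelled anti-IL-2 antibodies, giving FRET emission at 665nm after 320nm excitation.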
* marks the source's active call; other numbers are inactive results; i = inactive; ? = inconclusive; · = no result given; ! = not active in a repeat; [ ] = another dose, or the depositor's remark. Only some compounds are listed: those with a hit (about 0.74% of all), similar ones and a draw of the others.

SMILES	pAkt inh	TSHR antagonist	CCT chaperon mod	TCR activator
O=C(CSc1nnc2ccccn12)NC(=O)c1ccccc1Cl	i	-1.7	-0.8	-7.4%
N#C/C(=C/c1ccc(N2CCCC2)c([N+](=O)[O-])c1)c1nc2ccccc2[nH]1	·	3.4	1.9	9.2%
Cc1nn(-c2ccccc2)c(Cl)c1/C=C1\SC(=S)NC1=O	i	-79.0*	-5.5	1.1%
CCN(CC)C(=O)c1sc(NC(=O)Cc2ccccc2)c(C#N)c1C	-115.2%*	-17.0	-1.3	-1.8%[46.1 µM]
CCn1c(Cc2ccccc2)nnc1SCC(=O)N1CCCCC1	-105.6%*	6.0	0.9	-2.3%[46.1 µM]
O=C(CSc1nc2ccccc2o1)Nc1ccc(N2CCOCC2)cc1	-93.8%*	0.5	-0.3	·
NNC(=O)CP(=O)(c1ccccc1)c1ccccc1	i	5.5	0.7	-0.7%
COc1cccc(NC(=O)c2ccccc2-c2nc(-c3ccc(Cl)cc3)no2)c1	-109.1%*	-18.6	3.2	-1.2%
CSCCC(NC(=O)OCc1ccccc1)C(=O)O (stereo not given)	-104.4%*	-5.2	-0.3	-3.9%[46.1 µM]
CCC(C)c1ccc(NC(=O)N2CCN(C(=O)C3CCCO3)CC2)cc1 (stereo not given)	i	16.8	0.9	-3.9%
CN(C)c1ccc(NC(=S)c2ccc3ccccc3n2)cc1	i	-91.4*	-0.2	0.1%
Cc1ccc(-n2nnc3c(=O)oc4ccccc4c32)cc1	i	-30.5	-1.4	2.9%
CC(=O)c1cccc(N(C(=O)CNC(=O)c2ccco2)C(C(=O)NC2CCCC2)c2ccncc2)c1 (stereo not given)	i	1.0	-0.7	-12.5%
CC(C)(C)OC(=O)NCCc1nnc(SCc2ccccc2Cl)o1	i	-7.6	-0.2	-15.6%
CN(C(=O)C1CCN(S(=O)(=O)c2cccs2)CC1)c1ccccc1	i	7.0	1.0	-2.7%
OC(CN1C2=NCCCN2c2ccccc21)c1ccc2c(c1)OCO2 (stereo not given)	-100.8%*	15.9	1.7	2.1%
CCOC(=O)C1CCN(C(=O)Cn2nc(CC)n3cccc3c2=O)CC1	i	0.5	-1.1	-4.0%
CCN(CC)CC#CCC(OC)(c1ccccc1)c1ccccc1	i	-3.0	-0.2	1.5%
CC[N+]1(CC(O)COC2CC(C)CC(C)(C)C2)CCOCC1 (stereo not given)	i	-1.6	0.0	7.9%
CC(C)OCCCn1c(=O)c2ccccc2n2c(CCC(=O)O)nnc12	i	5.0	-1.1	-4.6%
Cn1c(CNC(=O)C(Cc2ccccc2)NC(=O)c2ccccc2F)cc(=O)n(C)c1=O (stereo not given)	i	2.3	-1.1	-1.2%
O=c1[nH]cc(CCCc2ccccc2)c(=O)[nH]1	i	·	-48.9*	·
CCCn1nnnc1SCC(=O)Nc1nnc(CC)s1	-108.3%*	4.9	-4.6	-2.8%
CCc1nc(SCC(=O)NCCc2ccccc2)c2oc3ccccc3c2n1	-102.7%*	-0.3	2.7	4.6%
CC(=O)N1CCC(C(=O)Nc2ccccc2)(N(Cc2ccccc2)C(=O)c2cccnc2)CC1	-112.6%*	14.9	-0.9	-3.4%
SMILES	pAkt inh	TSHR antagonist	CCT chaperon mod	TCR activator
COc1ccc(Cl)cc1S(=O)(=O)NC(C)C(=O)NCc1ccccn1 (stereo not given)	i	-2.4	-0.8	-3.4%
O=C(NC(Nc1nc2ccc([N+](=O)[O-])cc2s1)(C(F)(F)F)C(F)(F)F)c1cccnc1	i	?	-27.6	-4.5%[46.1 µM]
O=C(NCCCN1CCCC1=O)Nc1ccc([N+](=O)[O-])cc1	i	-2.1	0.6	8.7%
Cc1c(S(=O)(=O)Nc2ccc(Oc3ccccc3)cc2)c(=O)n(C)c(=O)n1C	i	-5.6	-2.7	-3.9%
O=C(CSc1nc2ccccc2s1)c1cc2ccccc2o1	·	·	-62.9*	-0.2%
Nc1ccc2nc(CN3CCOCC3)[nH]c2c1	i	7.0	-36.1*	1.2%
Cc1cc(N2CCCCCC2)nc(-c2ccccc2O)n1	-90.9%*	-6.1	-3.3	-7.5%
CC1(C)C(=O)Nc2ccccc2N1C(=O)COC(=O)COc1ccc(C#N)cc1	i	-21.1	-0.5	-0.9%
CC1=C(C(=O)O)N2C(=O)[C@@H](NC(=O)C(N)C3=CCC=CC3)[C@H]2SC1 (stereo not given in full)	·	-17.2	·	·
O=[N+]([O-])c1cnc(Sc2ccncn2)s1	i	-89.4*	-1.3	6.1%
Cn1c(=NC(=O)C2CCN(S(=O)(=O)c3cccs3)CC2)sc2ccccc21	-90.9%*!	13.7	-18.0	4.4%
CCn1c(COc2ccc(C)cc2)nnc1SCC(=O)Nc1ccc2c(c1)OCCO2	-108.2%*	0.5	0.8	-7.7%
CCOC(=O)C1CCN(c2ncnc3c2cnn3C)CC1	i	3.6	-3.0	7.0%
CCOC(=O)n1c2ccccc2c(=O)n1CCO	i	·	-33.0*	·
COc1ccc(Cl)cc1S(=O)(=O)NC(C)C(=O)NCc1ccncc1 (stereo not given)	i	-8.7	-66.1*	7.4%
Cc1cccc(-c2noc(CN(C)C(=O)c3ccco3)n2)c1	i	-99.9*	0.4	3.4%
COC(=O)c1cc(-c2ccc(Br)cc2)n[nH]1	i	-2.4	-1.6	-16.9%
O=C(O)CCC(=O)Nc1ccc(NC(=O)c2ccc(Cl)cc2Cl)c(Cl)c1	i	3.8	-134.6*	1.1%
COc1ccc(-c2noc(-c3ccccc3C(=O)NCc3ccco3)n2)cc1OC	i	-10.5	-1.4	-4.4%
N#CCc1cc2ccc3cccc4ccc(c1)c2c34	i	-1.9	0.9	3.0%
O=c1[nH]c(=S)[nH]c2c1CN(Cc1ccc(F)cc1)CC2	i	-138.7*	0.2	-1.0%
O=C(COC(=O)c1cccs1)c1ccccc1	-127.0%*	-11.5	-2.4	-1.7%
COc1ccc(CCNC(=O)C2CCC(C(C)(C)C)CC2)cc1OC (stereo not given)	i	0.0	3.4	1.9%
COc1ccc(-c2nc3ccccc3c(=O)o2)cc1OC	-118.7%*	-7.5	-0.1	0.6%
COCCCNCCOCCOc1ccc(C)cc1[N+](=O)[O-]	i	1.4	-39.7*	-2.0%
Cn1c(=S)[nH]c2scc(-c3cccs3)c2c1=O	i	-6.8	-36.5*	4.0%
COc1cc(/C=C/C(=O)OCC(=O)NC2CC2)cc(S(=O)(=O)N2CCc3ccccc32)c1OC	i	-2.7	-1.2	0.5%
COC(=O)c1ccc(C)c(-n2c(C)cc(C=O)c2C)c1	i	16.0	2.4	-0.6%[46.1 µM]
NC(=O)c1ccccc1N/C=C/C(=O)c1ccco1	i	3.1	-60.1*	0.5%

From PubChem BioAssay
